Our source for the binding signal values is publication PMC7862700, “An all-to-all approach to the identification of sequence-specific readers for epigenetic DNA modifications on cytosine”.

Holding throughout (assay): DAPPL (digital affinity profiling via proximity ligation, sequencing); 10 mM Tris-HCl pH 7.5, 50 mM NaCl, 1 mM DTT, 4% glycerol, room temperature, 30 min; GST-TFs on glutathione beads, 16-mer random dsDNA library, 0.1% formaldehyde crosslink after washing; high values mean tight binding
Common to all, as to conditions: protein: recombinant; tags: N-terminal GST; dsDNA, one strand shown

Assay [1] addresses T1, ELK1 (Homo sapiens, UniProt P19419 1-428).
T1 sequence: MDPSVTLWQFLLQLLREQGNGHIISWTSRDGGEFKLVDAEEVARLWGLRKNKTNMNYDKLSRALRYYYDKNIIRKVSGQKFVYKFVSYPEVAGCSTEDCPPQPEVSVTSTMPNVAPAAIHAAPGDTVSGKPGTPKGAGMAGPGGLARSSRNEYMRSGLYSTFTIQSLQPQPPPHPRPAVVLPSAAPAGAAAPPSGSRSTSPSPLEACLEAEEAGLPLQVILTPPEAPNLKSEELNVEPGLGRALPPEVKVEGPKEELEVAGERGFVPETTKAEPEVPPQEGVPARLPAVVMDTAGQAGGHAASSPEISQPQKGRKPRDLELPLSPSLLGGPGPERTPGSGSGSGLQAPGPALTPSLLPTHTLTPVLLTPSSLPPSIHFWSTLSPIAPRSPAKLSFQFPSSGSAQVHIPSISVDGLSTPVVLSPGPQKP
A digest of the protocol:
(§1)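 A tag-only sample was pooled with DNA-barcoded human transcription factors that had been expressed in yeast as GST fusions and captured on glutathione beads. The pools were incubated for 30 min at room temperature with 200 nmole of a random double-stranded 16-mer DNA library in Tris/NaCl/DTT/glycerol buffer, then washed, crosslinked with 0.1% formaldehyde, proximity-ligated (BsaI/T4 ligase, 1 h, 37 °C), PCR-amplified and sequenced on an Illumina NextSeq500. Binding signal is each hexamer's read frequency for a factor divided by its frequency for the tag-only sample.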

Assay [2] deals with T2, GABPA (Homo sapiens, UniProt Q06546 1-454).
T2 sequence: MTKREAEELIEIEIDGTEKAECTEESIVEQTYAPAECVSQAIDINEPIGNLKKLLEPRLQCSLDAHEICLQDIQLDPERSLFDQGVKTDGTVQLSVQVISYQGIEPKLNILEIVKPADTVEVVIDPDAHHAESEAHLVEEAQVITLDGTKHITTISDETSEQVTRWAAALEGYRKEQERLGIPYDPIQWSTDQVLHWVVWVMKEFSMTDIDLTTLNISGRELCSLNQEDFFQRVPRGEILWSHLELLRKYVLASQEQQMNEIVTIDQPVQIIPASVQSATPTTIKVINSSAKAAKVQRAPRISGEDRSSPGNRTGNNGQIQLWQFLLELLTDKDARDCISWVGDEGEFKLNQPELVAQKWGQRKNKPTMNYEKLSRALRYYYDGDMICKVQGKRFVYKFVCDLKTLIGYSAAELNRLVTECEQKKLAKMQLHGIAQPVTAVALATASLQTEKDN
A digest of the protocol: as §1

In assay [3] the target is T3, ERG (Homo sapiens, UniProt P11308 1-479).
T3 sequence: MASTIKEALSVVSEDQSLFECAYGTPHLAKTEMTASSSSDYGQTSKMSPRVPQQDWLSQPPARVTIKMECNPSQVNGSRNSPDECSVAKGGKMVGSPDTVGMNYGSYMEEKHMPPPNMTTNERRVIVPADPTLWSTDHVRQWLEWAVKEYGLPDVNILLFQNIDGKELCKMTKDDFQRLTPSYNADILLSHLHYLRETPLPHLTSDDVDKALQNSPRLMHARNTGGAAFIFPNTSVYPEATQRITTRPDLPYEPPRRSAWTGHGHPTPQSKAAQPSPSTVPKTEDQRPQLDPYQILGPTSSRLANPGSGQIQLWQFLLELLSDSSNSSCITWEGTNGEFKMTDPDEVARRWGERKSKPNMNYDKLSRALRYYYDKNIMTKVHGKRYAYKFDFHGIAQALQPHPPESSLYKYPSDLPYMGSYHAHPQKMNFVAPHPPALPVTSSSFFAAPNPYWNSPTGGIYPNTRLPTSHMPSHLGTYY
A digest of the protocol:
as §1

In assay [4] the target is T4, ELK3 (Homo sapiens, UniProt P41970 1-407).
T4 sequence: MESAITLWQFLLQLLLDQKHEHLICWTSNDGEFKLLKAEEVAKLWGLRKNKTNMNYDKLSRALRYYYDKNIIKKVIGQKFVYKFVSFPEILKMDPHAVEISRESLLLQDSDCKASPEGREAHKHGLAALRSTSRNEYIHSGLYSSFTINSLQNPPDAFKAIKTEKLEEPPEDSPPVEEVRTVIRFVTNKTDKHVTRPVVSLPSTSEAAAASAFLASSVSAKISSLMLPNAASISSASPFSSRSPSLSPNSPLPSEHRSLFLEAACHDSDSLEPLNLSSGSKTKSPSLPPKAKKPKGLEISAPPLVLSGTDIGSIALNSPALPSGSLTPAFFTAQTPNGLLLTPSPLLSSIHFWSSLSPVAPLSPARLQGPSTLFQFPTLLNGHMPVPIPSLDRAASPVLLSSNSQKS
A digest of the protocol:
as §1

Assay [5] has as its target ETV5 (Homo sapiens, UniProt P41161 1-510). A digest of the protocol: as §1
The target of assay [6] is T5, SPIC (Homo sapiens, UniProt Q8N5J4 1-248).
T5 sequence: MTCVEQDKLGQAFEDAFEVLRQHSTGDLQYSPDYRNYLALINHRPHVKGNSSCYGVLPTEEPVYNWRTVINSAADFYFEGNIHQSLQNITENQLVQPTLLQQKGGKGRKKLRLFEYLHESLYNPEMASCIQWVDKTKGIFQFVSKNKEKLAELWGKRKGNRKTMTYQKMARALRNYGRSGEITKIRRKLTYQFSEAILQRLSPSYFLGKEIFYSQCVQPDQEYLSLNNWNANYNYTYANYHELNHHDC
The method in brief: as §1

In assay [7] the target is ELF4 (Homo sapiens, UniProt Q99607 1-663). A digest of the protocol:
as §1

Assay [8] has as its target T6, ELK4 (Homo sapiens, UniProt P28324-2 1-405).
T6 sequence: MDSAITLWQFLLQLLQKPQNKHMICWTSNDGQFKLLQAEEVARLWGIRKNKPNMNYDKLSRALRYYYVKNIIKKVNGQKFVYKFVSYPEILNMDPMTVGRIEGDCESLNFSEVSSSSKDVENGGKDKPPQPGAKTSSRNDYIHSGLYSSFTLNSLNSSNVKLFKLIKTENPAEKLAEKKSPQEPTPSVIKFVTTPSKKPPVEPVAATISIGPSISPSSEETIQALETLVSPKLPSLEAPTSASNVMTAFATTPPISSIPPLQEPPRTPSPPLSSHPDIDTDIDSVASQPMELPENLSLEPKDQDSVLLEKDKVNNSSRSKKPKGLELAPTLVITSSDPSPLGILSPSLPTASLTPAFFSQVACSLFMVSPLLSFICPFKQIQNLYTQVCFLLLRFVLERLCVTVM
The method in brief:
as §1

For assay [9], the target named is ETV1 (Homo sapiens, UniProt P50549 1-477). The method in brief:
as §1

The target of assay [10] is T7, ETS2 (Homo sapiens, UniProt P15036 1-469).
T7 sequence: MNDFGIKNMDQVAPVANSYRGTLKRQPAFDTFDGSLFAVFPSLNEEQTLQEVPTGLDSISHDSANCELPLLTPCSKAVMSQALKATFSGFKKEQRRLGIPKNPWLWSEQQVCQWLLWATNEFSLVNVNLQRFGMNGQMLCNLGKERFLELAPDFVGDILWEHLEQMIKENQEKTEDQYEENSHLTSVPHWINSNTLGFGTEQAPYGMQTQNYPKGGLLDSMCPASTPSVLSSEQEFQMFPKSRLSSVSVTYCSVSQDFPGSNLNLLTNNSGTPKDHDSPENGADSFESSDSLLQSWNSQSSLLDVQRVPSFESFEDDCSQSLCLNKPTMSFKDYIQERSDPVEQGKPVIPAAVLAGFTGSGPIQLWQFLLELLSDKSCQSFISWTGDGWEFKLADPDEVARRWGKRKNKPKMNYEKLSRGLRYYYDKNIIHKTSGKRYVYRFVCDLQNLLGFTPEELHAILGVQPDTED
A digest of the protocol:
as §1

The target in assay [11] is T8, SPDEF (Homo sapiens, UniProt O95238 1-335).
T8 sequence: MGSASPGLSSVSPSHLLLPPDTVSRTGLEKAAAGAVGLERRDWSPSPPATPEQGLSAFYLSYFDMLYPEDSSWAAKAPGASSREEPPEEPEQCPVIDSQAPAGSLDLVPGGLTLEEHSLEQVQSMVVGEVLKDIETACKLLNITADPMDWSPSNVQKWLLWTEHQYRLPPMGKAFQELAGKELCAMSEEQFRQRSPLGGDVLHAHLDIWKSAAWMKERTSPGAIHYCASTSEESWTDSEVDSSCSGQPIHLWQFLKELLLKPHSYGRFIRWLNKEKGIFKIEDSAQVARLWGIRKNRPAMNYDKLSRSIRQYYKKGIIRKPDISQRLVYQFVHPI
The method in brief:
as §1

For assay [12], the target named is T9, ETV7 (Homo sapiens, UniProt Q9Y603 1-341).
T9 sequence: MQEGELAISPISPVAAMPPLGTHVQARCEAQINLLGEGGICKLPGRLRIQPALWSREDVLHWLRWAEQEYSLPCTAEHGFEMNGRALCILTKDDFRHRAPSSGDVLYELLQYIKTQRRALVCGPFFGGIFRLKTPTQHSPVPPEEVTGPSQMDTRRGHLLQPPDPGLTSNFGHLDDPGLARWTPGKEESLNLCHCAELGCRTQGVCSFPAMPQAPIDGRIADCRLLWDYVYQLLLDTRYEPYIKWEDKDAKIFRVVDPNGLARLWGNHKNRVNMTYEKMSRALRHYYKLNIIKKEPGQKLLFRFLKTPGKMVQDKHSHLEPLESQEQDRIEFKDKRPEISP
A digest of the protocol:
as §1

For assay [13], the target named is T10, ETV3 (Homo sapiens, UniProt P41162-2 1-143).
T10 sequence: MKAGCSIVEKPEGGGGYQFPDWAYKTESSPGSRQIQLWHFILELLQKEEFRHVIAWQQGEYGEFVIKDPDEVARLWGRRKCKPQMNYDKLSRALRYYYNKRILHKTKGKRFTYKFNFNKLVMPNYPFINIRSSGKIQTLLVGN
The method in brief: as §1

For assay [14], the target named is ETV6 (Homo sapiens, UniProt P41212 1-452). A digest of the protocol:
as §1

Chain of ETV1 (P50549 whole entry): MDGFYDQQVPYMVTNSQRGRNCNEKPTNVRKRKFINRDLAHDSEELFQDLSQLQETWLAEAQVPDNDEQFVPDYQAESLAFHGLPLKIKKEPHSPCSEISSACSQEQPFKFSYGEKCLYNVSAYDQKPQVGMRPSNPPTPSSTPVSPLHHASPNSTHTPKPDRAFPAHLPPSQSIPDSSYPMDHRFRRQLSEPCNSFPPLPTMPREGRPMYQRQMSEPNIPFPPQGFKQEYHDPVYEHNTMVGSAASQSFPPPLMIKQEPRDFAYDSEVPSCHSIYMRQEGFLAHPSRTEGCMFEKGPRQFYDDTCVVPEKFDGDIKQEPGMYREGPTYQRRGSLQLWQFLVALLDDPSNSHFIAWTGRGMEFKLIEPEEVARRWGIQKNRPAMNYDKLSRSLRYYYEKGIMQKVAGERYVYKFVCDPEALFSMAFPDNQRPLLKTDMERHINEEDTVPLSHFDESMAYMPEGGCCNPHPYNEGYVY
Chain of ETV5 (P41161 whole entry): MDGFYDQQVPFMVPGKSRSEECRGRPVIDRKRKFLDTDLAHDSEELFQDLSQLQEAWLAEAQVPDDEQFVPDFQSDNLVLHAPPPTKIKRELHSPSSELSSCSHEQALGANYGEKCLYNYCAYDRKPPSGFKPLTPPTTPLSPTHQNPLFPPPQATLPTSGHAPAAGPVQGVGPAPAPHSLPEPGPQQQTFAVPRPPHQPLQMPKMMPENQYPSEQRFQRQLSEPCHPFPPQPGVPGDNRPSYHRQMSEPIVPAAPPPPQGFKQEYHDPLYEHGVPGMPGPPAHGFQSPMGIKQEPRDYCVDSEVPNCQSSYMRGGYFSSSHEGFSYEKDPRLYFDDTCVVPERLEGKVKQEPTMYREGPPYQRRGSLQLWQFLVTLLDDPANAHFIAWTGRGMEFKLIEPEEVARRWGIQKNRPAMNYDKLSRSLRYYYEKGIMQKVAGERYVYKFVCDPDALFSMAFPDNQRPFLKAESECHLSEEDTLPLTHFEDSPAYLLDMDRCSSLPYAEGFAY
Chain of ETV6 (P41212 whole entry): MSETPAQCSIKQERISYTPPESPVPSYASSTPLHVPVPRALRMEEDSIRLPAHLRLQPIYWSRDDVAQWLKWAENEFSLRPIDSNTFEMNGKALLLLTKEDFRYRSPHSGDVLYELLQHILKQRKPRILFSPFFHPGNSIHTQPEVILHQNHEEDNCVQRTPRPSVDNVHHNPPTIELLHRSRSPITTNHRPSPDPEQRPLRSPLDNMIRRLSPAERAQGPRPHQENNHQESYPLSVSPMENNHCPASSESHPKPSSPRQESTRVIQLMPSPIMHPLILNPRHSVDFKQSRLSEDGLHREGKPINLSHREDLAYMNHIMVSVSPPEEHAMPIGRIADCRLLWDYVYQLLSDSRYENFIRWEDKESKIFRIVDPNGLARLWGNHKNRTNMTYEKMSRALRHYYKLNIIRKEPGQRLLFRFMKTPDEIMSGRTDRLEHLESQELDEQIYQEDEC
Chain of ELF4 (Q99607 whole entry): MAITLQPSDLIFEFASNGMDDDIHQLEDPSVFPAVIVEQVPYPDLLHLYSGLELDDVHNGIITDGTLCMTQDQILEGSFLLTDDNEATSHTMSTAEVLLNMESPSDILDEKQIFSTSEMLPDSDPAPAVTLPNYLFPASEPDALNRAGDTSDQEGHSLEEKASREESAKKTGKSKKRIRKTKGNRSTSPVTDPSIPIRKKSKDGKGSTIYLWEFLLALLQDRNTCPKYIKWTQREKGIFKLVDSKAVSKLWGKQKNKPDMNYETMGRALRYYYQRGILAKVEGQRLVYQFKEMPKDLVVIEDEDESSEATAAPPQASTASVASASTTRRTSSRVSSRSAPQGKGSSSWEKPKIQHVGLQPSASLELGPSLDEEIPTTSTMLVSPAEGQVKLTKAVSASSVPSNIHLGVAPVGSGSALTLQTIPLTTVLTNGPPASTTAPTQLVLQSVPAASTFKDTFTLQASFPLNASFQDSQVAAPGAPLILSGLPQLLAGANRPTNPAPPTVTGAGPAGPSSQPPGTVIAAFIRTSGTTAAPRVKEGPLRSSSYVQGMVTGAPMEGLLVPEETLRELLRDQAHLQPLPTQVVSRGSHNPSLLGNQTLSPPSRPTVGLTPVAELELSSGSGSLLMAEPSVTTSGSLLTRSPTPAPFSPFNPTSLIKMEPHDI

As to GAAGCC, the binding signal was 1.06 fold enrichment (6-mer frequency, TF over GST control) in [1]; 1 fold enrichment (6-mer frequency, TF over GST control) in [2]; 1.08 fold enrichment (6-mer frequency, TF over GST control) in assay [3]; 1.05 fold enrichment (6-mer frequency, TF over GST control) in [4]; 1.07 fold enrichment (6-mer frequency, TF over GST control) in assay [5]; 1 fold enrichment (6-mer frequency, TF over GST control) in [6]. Besides, the binding signal was 1.04 fold enrichment (6-mer frequency, TF over GST control) in assay [7]; 1.01 fold enrichment (6-mer frequency, TF over GST control) in assay [8]; 1.04 fold enrichment (6-mer frequency, TF over GST control) in assay [9]; 1.01 fold enrichment (6-mer frequency, TF over GST control) in assay [10]; 1.01 fold enrichment (6-mer frequency, TF over GST control) in assay [11]; 1.12 fold enrichment (6-mer frequency, TF over GST control) in assay [12]. Besides, the binding signal in assay [13] was 1 fold enrichment (6-mer frequency, TF over GST control); in assay [14], 1.09 fold enrichment (6-mer frequency, TF over GST control).
